Reference: the supplement of paper PMC12494721
Structures can show the parent of a compound that is named as a salt.

These compounds were tested on Clostridium sporogenes DSM 1664 (assay: fold change of Tryptamine concentration vs plate DMSO controls (fold change (ratio)); higher = more amine produced, active = hit call of the paper (significant change in both replicates, either direction)). Settings: incubation time: 27 h, anaerobic, 37 °C;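 for the amine columns active = adjusted P below 0.05 in both replicates with a change the same way and a mean fold change under 0.8 or over 1.25; inactive = the rest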.
Procedure, shortened: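 Each value is the fold change relative to DMSO-only wells on the same plate. Four gut bacterial strains were grown anaerobically in mGAM at 37 °C for 27 h in 80 µL wells, starting at OD 0.1 before a 1:1 dilution, with compounds at 20 µM final (sweeteners 50 µM). Whole cultures were extracted with cold acetonitrile/methanol containing 0.1% formic acid, centrifuged, and amines were quantified by LC–triple-quadrupole MS (dynamic MRM) against external calibration curves with within-batch drift correction. Values are means of 2 biological replicates.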

Fold change of Tryptamine concentration, inactive:
C1CCC(C(CC2CCCCN2)C2CCCCC2)CC1 (centres undefined) [Perhexiline maleate] (20 µM) 1.03, COc1ccc(-c2cc(=O)c3c(O)cc(O[C@@H]4O[C@H](CO[C@@H]5O[C@@H](C)[C@H](O)[C@@H](O)[C@H]5O)[C@@H](O)[C@H](O)[C@H]4O)cc3o2)cc1O [Diosmin] (20 µM) 0.985, CC(C)N1CCN(c2ccc(OCC3COC(Cn4cncn4)(c4ccc(Cl)cc4Cl)O3)cc2)CC1 (centres undefined) [Terconazole] (20 µM) 0.976, CCCCNc1ccc(C(=O)OCCN(C)C)cc1 [Tetracaine hydrochloride] (20 µM) 1.04, CCC(=O)OCC(=O)[C@@]1(OC(=O)CC)[C@H](C)C[C@H]2[C@H]3[C@H]([C@@H](O)C[C@@]21C)[C@@]1(C)C=CC(=O)C=C1C[C@H]3Cl [Alclometasone dipropionate] (20 µM) 1, C#CCN(C)CCCOc1ccc(Cl)cc1Cl [Clorgyline hydrochloride] (20 µM) 0.96, CCCCS(=O)(=O)N[C@@H](Cc1ccc(OCCCCC2CCNCC2)cc1)C(=O)O [Tirofiban hydrochloride] (20 µM) 0.943, CC(C)CN(C[C@@H](O)[C@H](Cc1ccccc1)NC(=O)O[C@H]1CCOC1)S(=O)(=O)c1ccc(N)cc1 [Amprenavir] (20 µM) 0.952, CC[C@H](C)C(=O)O[C@H]1C[C@@H](C)C=C2C=C[C@H](C)[C@H](CC[C@@H]3C[C@@H](O)CC(=O)O3)[C@H]21 [Lovastatin] (20 µM) 0.945
